Measured values taken from PubChem BioAssay (NCATS).
Inconclusive results are not listed. Active and inactive are the calls of the source. Calls follow the shape of the dose curve; as a rule, active = well fitted inhibition curve with a large enough effect; inconclusive = small, poorly fitted or top-dose-only effect; inactive = flat fitted curve, though single readings scatter.

Key:
[1] = qHTS profiling for inhibitors of Plasmodium falciparum proliferation (AID 504749); also: nearly all actives have a fitted effect of over 60% in size;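 as to activity, negative = inhibition: 0% = DMSO vehicle and full inhibition = artemisinin control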; conditions: P. falciparum in erythrocytes, SYBR Green DNA, 72 h, at 28.7 µM (top of the series)
Method in brief: (§1)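 Quantitative HTS: compounds pinned into medium, infected erythrocytes added (0.3% parasitemia, 2.5% hematocrit), 72 h culture at 37 C under 5% CO2. Saponin/Triton lysis with SYBR Green I, overnight RT, then fluorescence read.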

3D7 = test: as above; conditions: P. falciparum in erythrocytes, SYBR Green DNA, 72 h; series mostly up to 28.7 µM
Method in brief: as §1

7G8 = test: as above; conditions: P. falciparum in erythrocytes, SYBR Green DNA, 72 h; series mostly up to 28.7 µM
Method in brief: as §1

AA1029 = test: as above; conditions: P. falciparum in erythrocytes, SYBR Green DNA, 72 h; series mostly up to 28.7 µM
Method in brief: as §1

AS120 = test: as above; conditions: P. falciparum in erythrocytes, SYBR Green DNA, 72 h; series mostly up to 28.7 µM
Method in brief: as §1

ATS189 = test: as above; conditions: P. falciparum in erythrocytes, SYBR Green DNA, 72 h; series mostly up to 28.7 µM
Method in brief: as §1

ATS95 = test: as above; conditions: P. falciparum in erythrocytes, SYBR Green DNA, 72 h; series mostly up to 28.7 µM
Method in brief: as §1

C2A = test: as above; conditions: P. falciparum in erythrocytes, SYBR Green DNA, 72 h; series mostly up to 28.7 µM
Method in brief: as §1

CP185 = test: as above; conditions: P. falciparum in erythrocytes, SYBR Green DNA, 72 h; series mostly up to 28.7 µM
Method in brief: as §1

CP191 = test: as above; conditions: P. falciparum in erythrocytes, SYBR Green DNA, 72 h; series mostly up to 28.7 µM
Method in brief: as §1

CP192 = test: as above; conditions: P. falciparum in erythrocytes, SYBR Green DNA, 72 h; series mostly up to 28.7 µM
Method in brief: as §1

CP194 = test: as above; conditions: P. falciparum in erythrocytes, SYBR Green DNA, 72 h; series mostly up to 28.7 µM
Method in brief: as §1

CP201 = test: as above; conditions: P. falciparum in erythrocytes, SYBR Green DNA, 72 h; series mostly up to 28.7 µM
Method in brief: as §1

CP211 = test: as above; conditions: P. falciparum in erythrocytes, SYBR Green DNA, 72 h; series mostly up to 28.7 µM
Method in brief: as §1

CP215 = test: as above; conditions: P. falciparum in erythrocytes, SYBR Green DNA, 72 h; series mostly up to 28.7 µM
Method in brief: as §1

CP217 = test: as above; conditions: P. falciparum in erythrocytes, SYBR Green DNA, 72 h; series mostly up to 28.7 µM
Method in brief: as §1

CP237 = test: as above; conditions: P. falciparum in erythrocytes, SYBR Green DNA, 72 h; series mostly up to 28.7 µM
Method in brief: as §1

CP238 = test: as above; conditions: P. falciparum in erythrocytes, SYBR Green DNA, 72 h; series mostly up to 28.7 µM
Method in brief: as §1

CP247 = test: as above; conditions: P. falciparum in erythrocytes, SYBR Green DNA, 72 h; series mostly up to 28.7 µM
Method in brief: as §1

CP203 = test: as above; conditions: P. falciparum in erythrocytes, SYBR Green DNA, 72 h; series mostly up to 28.7 µM
Method in brief: as §1
Potency is read from the fitted curve at half-maximal effect.

O=P(O)(O)O
inactive: activity, negative = inhibition ([1]; parasite line A) 1.79% | activity, negative = inhibition ([1]; parasite line B) 16.4% | Potency (3D7) | Potency (7G8) | Potency (AA1029) | Potency (AS120) | Potency (ATS189) | Potency (ATS95) | Potency (C2A) | Potency (CP185) | Potency (CP191) | Potency (CP192) | Potency (CP194) | Potency (CP201) | Potency (CP211) | Potency (CP215) | Potency (CP217) | Potency (CP237) | Potency (CP238) | Potency (CP247)

CC(C)O
inactive: activity, negative = inhibition ([1]; parasite line A) 2.73% | activity, negative = inhibition ([1]; parasite line B) 13.2% | Potency (3D7) | Potency (7G8) | Potency (AA1029) | Potency (AS120) | Potency (ATS189) | Potency (ATS95) | Potency (C2A) | Potency (CP185) | Potency (CP191) | Potency (CP192) | Potency (CP194) | Potency (CP201) | Potency (CP211) | Potency (CP215) | Potency (CP217) | Potency (CP237) | Potency (CP238) | Potency (CP247)

COC(=O)CC[C@H](N)C(=O)O
inactive: activity, negative = inhibition ([1]; parasite line A) 18.1% | activity, negative = inhibition ([1]; parasite line B) 11.5% | Potency (3D7) | Potency (7G8) | Potency (AA1029) | Potency (AS120) | Potency (ATS189) | Potency (ATS95) | Potency (C2A) | Potency (CP185) | Potency (CP191) | Potency (CP192) | Potency (CP194) | Potency (CP201) | Potency (CP211) | Potency (CP215) | Potency (CP217) | Potency (CP237) | Potency (CP238) | Potency (CP247)

COc1ccc(C(=O)c2ccc(C)cc2)c(O)c1
inactive: activity, negative = inhibition ([1]; parasite line A) 16.1% | activity, negative = inhibition ([1]; parasite line B) 14.8% | Potency (3D7) | Potency (7G8) | Potency (AA1029) | Potency (AS120) | Potency (ATS189) | Potency (ATS95) | Potency (C2A) | Potency (CP185) | Potency (CP191) | Potency (CP192) | Potency (CP194) | Potency (CP201) | Potency (CP203) | Potency (CP215) | Potency (CP217) | Potency (CP237) | Potency (CP238) | Potency (CP247)

CC(=O)NCCCS(=O)(=O)O
inactive: activity, negative = inhibition ([1]; parasite line A) 2.58% | activity, negative = inhibition ([1]; parasite line B) 11.9% | Potency (3D7) | Potency (7G8) | Potency (AA1029) | Potency (AS120) | Potency (ATS189) | Potency (ATS95) | Potency (C2A) | Potency (CP185) | Potency (CP191) | Potency (CP192) | Potency (CP194) | Potency (CP201) | Potency (CP211) | Potency (CP215) | Potency (CP217) | Potency (CP237) | Potency (CP238) | Potency (CP247)

CCCCC
inactive: activity, negative = inhibition ([1]; parasite line A) 7.05% | activity, negative = inhibition ([1]; parasite line B) 20.9% | Potency (3D7) | Potency (7G8) | Potency (AA1029) | Potency (AS120) | Potency (ATS189) | Potency (ATS95) | Potency (C2A) | Potency (CP185) | Potency (CP191) | Potency (CP192) | Potency (CP194) | Potency (CP201) | Potency (CP211) | Potency (CP215) | Potency (CP217) | Potency (CP237) | Potency (CP238) | Potency (CP247)

O=C(OC1C[C@@H]2CC3C[C@H](C1)N2CC3=O)c1c[nH]c2ccccc12 (stereo not given in full)
active: Potency (7G8) 11.2 µM
inactive: activity, negative = inhibition ([1]; parasite line A) -11.9% | activity, negative = inhibition ([1]; parasite line B) -12.9% | Potency (3D7) | Potency (AA1029) | Potency (AS120) | Potency (ATS189) | Potency (ATS95) | Potency (C2A) | Potency (CP185) | Potency (CP191) | Potency (CP192) | Potency (CP194) | Potency (CP201) | Potency (CP203) | Potency (CP215) | Potency (CP217) | Potency (CP237) | Potency (CP238) | Potency (CP247)

COc1cc(C)c(/C=C/C(C)=C/C=C/C(C)=C/C(=O)O)c(C)c1C
inactive: activity, negative = inhibition ([1]; parasite line A) -5.12% | activity, negative = inhibition ([1]; parasite line B) -0.604% | Potency (3D7) | Potency (7G8) | Potency (AA1029) | Potency (AS120) | Potency (ATS189) | Potency (ATS95) | Potency (C2A) | Potency (CP185) | Potency (CP191) | Potency (CP192) | Potency (CP194) | Potency (CP201) | Potency (CP203) | Potency (CP211) | Potency (CP217) | Potency (CP237) | Potency (CP238) | Potency (CP247)

O=P(O)(O)OC[C@H](O)CO
inactive: activity, negative = inhibition ([1]; parasite line A) -1.1% | activity, negative = inhibition ([1]; parasite line B) 9.77% | Potency (3D7) | Potency (7G8) | Potency (AA1029) | Potency (AS120) | Potency (ATS189) | Potency (ATS95) | Potency (C2A) | Potency (CP185) | Potency (CP191) | Potency (CP192) | Potency (CP194) | Potency (CP201) | Potency (CP203) | Potency (CP211) | Potency (CP217) | Potency (CP237) | Potency (CP238) | Potency (CP247)

CN(C)C=Nc1c(I)cc(I)c(CCC(=O)O)c1I
inactive: activity, negative = inhibition ([1]; parasite line A) 0.723% | activity, negative = inhibition ([1]; parasite line B) 1.95% | Potency (3D7) | Potency (7G8) | Potency (AA1029) | Potency (AS120) | Potency (ATS189) | Potency (ATS95) | Potency (C2A) | Potency (CP185) | Potency (CP191) | Potency (CP192) | Potency (CP194) | Potency (CP201) | Potency (CP211) | Potency (CP215) | Potency (CP217) | Potency (CP237) | Potency (CP238) | Potency (CP247)

C[C@H]1O[C@@H](O[C@H]2[C@@H](O)C[C@H](O[C@H]3[C@@H](O)C[C@H](O[C@H]4CC[C@@]5(C)[C@H](CC[C@@H]6[C@@H]5C[C@@H](O)[C@]5(C)[C@@H](C7=CC(=O)OC7)CC[C@]65O)C4)O[C@@H]3C)O[C@@H]2C)C[C@H](O)[C@@H]1O
inactive: activity, negative = inhibition ([1]; parasite line A) -10.9% | activity, negative = inhibition ([1]; parasite line B) 10.4% | Potency (3D7) | Potency (AA1029) | Potency (AS120) | Potency (ATS189) | Potency (ATS95) | Potency (C2A) | Potency (CP185) | Potency (CP191) | Potency (CP192) | Potency (CP194) | Potency (CP201) | Potency (CP211) | Potency (CP215) | Potency (CP217) | Potency (CP237) | Potency (CP238) | Potency (CP247)
active: Potency (7G8) 11.2 µM

CC12CCC(C1)C(C)(C)C2=O (stereo not given)
inactive: activity, negative = inhibition ([1]; parasite line A) 8.34% | activity, negative = inhibition ([1]; parasite line B) 10.9% | Potency (3D7) | Potency (7G8) | Potency (AA1029) | Potency (AS120) | Potency (ATS189) | Potency (ATS95) | Potency (C2A) | Potency (CP185) | Potency (CP191) | Potency (CP192) | Potency (CP194) | Potency (CP201) | Potency (CP211) | Potency (CP215) | Potency (CP217) | Potency (CP237) | Potency (CP238) | Potency (CP247)
